# “And” between values parts separate entries of the source, which are not always exact repeats. Equal entries are not always repeated. Out of some 320,000 compounds screened, about 2,100 (0.66%) were called active. Inconclusive results (about 53%) are left out. Calls follow the shape of the dose curve; as a rule, active = well fitted inhibition curve with a large enough effect in the signal ratio, with a control signal flat (not every such curve was filed as active); inconclusive = small, poorly fitted or top-dose-only effect, or effect the other way, or a change in a side signal; inactive = flat fitted curve, though single readings scatter; the % refers to the signal ratio. The list comes from a sample in which actives are over-represented; it also holds similar structures and randomly drawn compounds.
# Test: qHTS Assay for Lipid Storage Modulators in Drosophila S3 Cells;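 as to cell number change: cells counted by Cell Tracker Red CMTPX staining in the red channel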
# Settings: BODIPY lipid droplet fluorescence, 18-24 h, cells fed with added oleic acid; cell number change: measured here: cell count max response; series mostly up to 46.1 µM
# How it was run: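 Laser-scanning cytometry quantifies lipid droplet accumulation (500–530 nm total intensity; droplet/cell object ratio) in oleic acid-fed (400 uM added) Drosophila S3 cells treated with a concentration series. 20 uM Triacsin C defined 100% inhibition.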
# Potency is read from the fitted curve at half-maximal effect.
Compound,Potency,cell number change
CCOCCCNC(=O)c1oc2ccc(S(=O)(=O)N3CCOCC3)cc2c1C,18.4 µM (active),
COc1ccc(C(=O)Nc2ccc(Cl)cc2C(=O)N2CCOCC2)cc1,inactive,17.2%
Cc1ccc(-n2c(SCc3cn4ccsc4n3)nc3ccccc3c2=O)cc1,inactive,-7.5%
CSc1nc(C)c(Cl)c(C)c1C#N,inactive,-6.02%
Cc1nnc(SCC(=O)N(C)c2c(N)n(Cc3ccccc3)c(=O)[nH]c2=O)n1Cc1ccccc1,inactive,4.04%
CC1Oc2ccccc2C=C1/C=N/NC(=O)[C@@H](C)NC(=O)OC(C)(C)C (stereo partly drawn),inactive,8.38%
CCSc1nc(-c2ccccc2)nc(C(Cl)Cl)n1,5.17 µM (active),-6.95%
N#Cc1ccc(OCc2ccc(C(=O)O)o2)cc1,inactive,-20.7%
O=C(Cn1[nH]c(=O)c2ccccc2c1=O)Nc1cccnc1,inactive,7.37%
COc1ccc(N=C2CCS(=O)(=O)c3sccc32)cc1,inactive,
CCC(Sc1nc(C)cc(C)n1)C(=O)Nc1nccs1 (stereo not drawn),2.06 µM (active),-0.54%
COc1ccc(S(=O)(=O)Oc2cccc(C(=S)N3CCOCC3)c2)cc1,inactive,-15.5%
COc1cc(OC)c(NC(=O)CCNS(=O)(=O)c2cc(Br)cnc2N)cc1Cl,inactive,
CC(=O)OCC(=O)[C@@]1(O)CC[C@H]2[C@@H]3CCC4=CC(=O)CC[C@]4(C)[C@H]3C(=O)C[C@@]21C,inactive,11.1%
CC(C)=CCN1CCN(Cc2cnc(-c3ccccc3)s2)CC1CCO (stereo not drawn),inactive,-2.03%
O=C(Cc1ccccc1)NC(NC(=S)Nc1cc(Cl)ccc1Cl)C(Cl)(Cl)Cl (stereo not drawn),inactive,-5.82%
O=C(CCOc1ccccc1)Nc1ccnn1C1CCN(C(=O)CCC(F)(F)F)CC1,inactive,
COc1cccc(NC(=O)C(C)Sc2nnc(C3CC3)n2C2CC2)c1 (stereo not drawn),inactive,-1.32%
COc1ccc(C2CC(c3cccs3)=NN2C(=O)CSc2nc3ccccc3o2)cc1 (stereo not drawn),9.2 µM (active),-8.56%
CCNC(=O)CN(CCc1ccccc1)S(C)(=O)=O,inactive,-1.75%
COc1cc(C(=O)N2CCN(C(=O)C3CC3)CC2)cc(OC)c1OC,14.6 µM (active),0.295%
Cc1ccc(S(=O)(=O)c2cc3c(=O)n4ccccc4nc3n(C3CCCC3)c2=N)cc1,inactive,-1.32%
Cc1c(C(=O)N2CCCCCC2)c(S(=O)(=O)Nc2cccc(F)c2)c(C)n1C,inactive,
CCOC(=O)CNC(=O)CSc1nnc(-c2ccco2)n1Cc1ccco1,inactive,-21.7%

Compound,Potency,cell number change
Cc1n[nH]c(C)c1C(=O)CC1(O)C(=O)N(CCc2ccccc2)c2ccc(Br)cc21 (stereo not drawn),inactive,12.8%
Cc1ccc(NC(=S)N2CCC(N(C)CC3CCCO3)CC2)cc1C (stereo not drawn),inactive,5.03%
Cc1ccc(C(=O)N2CCN=C2SCc2ccc([N+](=O)[O-])cc2)cc1,inactive,4.98%
CS(=O)(=O)c1ccc(C(=O)Nc2cccc(-c3nc4ccccc4[nH]3)c2)cc1,inactive,3.88%
COc1ccc(Cl)cc1NC(=O)CCn1c(=O)oc2ccccc21,inactive,
CCn1c(=O)c2sccc2n2c(CCCC(=O)NC3CCN(Cc4ccccc4)CC3)nnc12,inactive,
O=c1[nH]c(C2CCN(S(=O)(=O)c3ccccc3)CC2)nc2c1nnn2Cc1cccc(Cl)c1,inactive,26.3%
CC(C)(C)c1ccc(NC(=O)c2cc[n+]([O-])cc2)cc1,inactive,27.8%
CCNC(=O)C(=O)Nc1cc2c3c(c1)CCN3C(=O)CC2,6.51 µM (active),-2.95%
CCC(=O)Nc1ccccc1C(=O)N1CCCC1,inactive,13.5%
CCOc1ccccc1NC(=O)CSc1nnc(CCC(=O)Nc2ccccc2F)n1C,inactive,-0.293%
CC(C)(C)NC(=O)Cn1ccc(=N)c2ccccc21,inactive,-1.29%
Oc1ccc(/C=N/NC2=NCCCCC2)cc1,9.2 µM (active),1.27%
CSc1nsc(SCC(=O)N2CCc3ccccc32)n1,inactive,-10.2%
COC(=O)C1(C(C[N+](=O)[O-])c2ccco2)C(=O)NCC1c1ccccc1 (stereo not drawn),inactive,
CC(C)=CCCC(C)CN(C)CCc1ccccn1 (stereo not drawn),18.4 µM (active),-0.762%
CCCCC(Sc1nc(N)c(NC(=O)c2ccco2)c(=O)[nH]1)C(=O)O (stereo not drawn),inactive,-24.3%
Cc1cc(Br)ccc1SCC(=O)N1CCN(S(=O)(=O)c2ccccc2)CC1,inactive,10.8%
O=C1NC(=O)N(Cc2ccccc2)C1=O,inactive,-0.926%
Cn1c(=O)c2c(O)c(Cc3ccccc3)c(=O)[nH]c2n(C)c1=O,inactive,
COc1ccc(NC(=O)C2CSC(C)(C)N2C=O)cc1 (stereo not drawn),inactive,7.51%
COc1ccc(N2CCN(C(=O)CCCn3c(=O)c4cccn4c4cccnc43)CC2)cc1,inactive,22.2%
CCc1cccc(CC)c1NC(=O)C1SC(=Nc2ccccc2C)C(c2nc3ccccc3s2)=C1N (stereo not drawn),inactive,
CCC(C)COC(c1ccccc1)(c1ccccc1)C(Oc1nc(C)cc(C)n1)C(=O)O (stereo not drawn),inactive,

Compound,Potency,cell number change
O=C(NCc1cccnc1)C1CCN(c2ccc(S(=O)(=O)N3CCOCC3)cc2Cl)CC1,inactive,0.843%
COc1ccc(C2CC(=O)C3=C(C2)Nc2ccccc2N(C(=O)CCC(=O)O)C3c2ccc(F)cc2)cc1OC (stereo not drawn),inactive,-2.28%
Cc1cccc(-n2ncc3c2CCCC3NC(=O)CN2CCCC2=O)c1C (stereo not drawn),inactive,-2.49%
Cn1c2ccccc2c(=O)c2cc(C#Cc3ccccn3)ccc21,inactive,-13.6%
CN(C)S(=O)(=O)Nc1cccc(Br)c1,inactive,0.321% and 14.1%
Cn1c(=O)c2c(SCC(=O)N3CCOCC3)nc(-c3ccccc3Cl)nc2n(C)c1=O,inactive,-19.8%
O=C(Nc1ccc(O)cc1)N1CCOCC1,inactive,20%
O=C(c1ccccc1)N1CCN(S(=O)(=O)N2CCCCCC2)CC1,inactive,22.9%
COc1ccc(N=C2S/C(=C\c3ccco3)C(=O)N2CC(C)C)cc1,inactive,-0.418%
COc1cc(C(=O)Nc2ccc3c(c2)C(=O)N(CCC(=O)O)C3=O)cc(OC)c1OC,inactive,1.68%
COc1ccc(OC)c(NC(=O)CCN2C(=O)c3ccccc3C2=O)c1,inactive,23.6%
COC(=O)c1ccc(C23CC4(C2)[C@H](CN(CC2CCCCC2)[C@@H]4c2ccccc2)C3c2ccccc2)cc1 (stereo partly drawn),inactive,12.7%
O=C(O)CN1C(=O)NC2(CCCc3ccccc32)C1=O (stereo not drawn),inactive,8.55%
S=C1NCCOCCOCCOCCOCCN1,13 µM (active),20.5%
Cc1cccc(N2CC3=C(C2=O)C(c2ccccc2)NC(=O)N3C)c1 (stereo not drawn),inactive,28.8%
O=C(O)c1ccc(-c2nc(-c3ccc(Cl)c(Cl)c3)cs2)cc1,inactive,6.89%
Cc1ccnc2nc(C(=O)OCC(=O)N(CC(C)C)C3CCS(=O)(=O)C3)nn12 (stereo not drawn),inactive,2.08%
CCC(C)C1NC(=S)N(C2CCCCC2)C1=O (stereo not drawn),inactive,-20.3%
O=C(CN1C(=O)CCS(=O)(=O)c2ccccc21)Nc1ccc2c(c1)OCCO2,inactive,-1.7%
CCOC(=O)C1=C(C)Nc2ccccc2N=C1NC(=O)/C=C/c1ccc(OC)cc1OC,inactive,0.577%
O=C1CCCN1CCCNS(=O)(=O)c1ccc(Cl)c(C(=O)N2CCOCC2)c1,23.1 µM (active),-15.3%
Cc1c(C)c2c(OCC(=O)NCc3ccco3)cc3c(c2oc1=O)CCC(C)(C)O3,inactive,6.15%
CC(=O)N1N=C(c2cccc(NS(=O)(=O)c3ccc(C)cc3)c2)CC1c1ccco1 (stereo not drawn),inactive,-6.11%
O=c1[nH]c2ccc(S(=O)(=O)N3CCCCC3)cc2o1,inactive,2.33%

Compound,Potency,cell number change
COc1ccc(Br)cc1CN(C)C(=O)Cc1ccc(OC)c(S(=O)(=O)N2CCOCC2)c1,10.3 µM (active),30.1%
Cn1c(-c2ccccn2)[n+](C)c2ccccc21,inactive,8.68%
COc1ccc(C(=O)N/C(=C\c2cn(C)c3ccccc23)C(=O)N2CCOCC2)cc1,inactive,8.73%
C=CCNC(=O)c1ccc(Sc2ccc(C)cc2)c([N+](=O)[O-])c1,inactive,-8.5%
CCN(CC)c1nc(-c2ccc(Cl)cc2)cc(C(F)(F)F)c1C#N,inactive,-4.2%
Cc1ccccc1N(CC(=O)NC1CCCC1)C(=O)c1csnn1,inactive,-1.91%
CC(Sc1nccn1C)C(=O)Nc1ccccc1 (stereo not drawn),inactive,-8.41%
CC(C)(C)c1cc(OS(C)(=O)=O)ccc1O,inactive,-0.646%
CC(C)NC(=O)CN(Cc1ccc2c(c1)OCO2)C(=O)CCC(=O)Nc1ccccn1,18.4 µM (active),0.42%
Cc1cc(Oc2ccccc2)nc(NCc2ccccc2)n1,inactive,-8.62%
O=C(c1cc(C2CC2)nn1-c1ccccc1)N1CCN(S(=O)(=O)c2ccccc2)CC1,16.4 µM (active),-11.8%
CC(NC(=O)CN1CCN(c2ccc(Cl)cc2)CC1)c1ccccc1 (stereo not drawn),inactive,-1.82%
COC(CCN(C)C)(c1ccccc1)c1ccccc1,0.184 µM (active),-3.67%
O=C(COC(=O)c1c2c(nc3ccccc13)/C(=C\c1cccs1)CCC2)Nc1ccccc1Cl,0.58 µM (active),-12.6%
CCOC(=O)C1=C(C)NC(=O)NC1C (stereo not drawn),5.17 µM (active),-10.2%
COc1ccc(CCNc2ncnc3c2c(C)c(C)n3CCO)cc1OC,inactive,-9.63%
CC(C)CCNC(=O)CN(C(=O)CCC(=O)Nc1nccs1)C1CCCCC1,1.3 µM (active),-4.17%
Cc1cc2oc(C(=O)N3CCN(CCc4ccccn4)CC3)c(C)c2cc1C,inactive,
CCOC(=O)c1cc(C)nc(Sc2ccc(C)cc2)c1C#N,inactive,3.68%
Cc1cccc(C)c1N(CC(=O)NCc1ccccc1)C(=O)c1csnn1,inactive,-7.94%
CC(=O)c1ccc(NC(=O)Cn2cnc(S(=O)(=O)N3CCOCC3)c2)cc1,inactive,-2.31%
COc1cc([N+](=O)[O-])ccc1N/C=C/C(=O)c1cccs1,11.6 µM (active),-11.2%
Cc1ccc(C)c(N(CC(=O)NC2CCCCC2)C(=O)c2snc(C(N)=O)c2N)c1,inactive,-26.2%

# — PubChem BioAssay AID2685 (National Center for Advancing Translational Sciences (NCATS), 2010)
